Laboratory results as given in PMC4552634, “A New Set of Chemical Starting Points with Plasmodium falciparum Transmission-Blocking Potential for Antimalarial Drug Discovery” (PLoS ONE, 2015).
The whole screen tested about 13,000 compounds, of which about 3,200 (25%) showed an effect of 50% or more. The list shows a part of the results.

System: P. falciparum stage V gametocytes
Parameters: BacTiter-Glo ATP luminescence viability of purified stage V gametocytes in 384-well plates, per cent inhibition versus DMSO
Settings: 48 h, 5 µM; inhibitor

Row | SMILES | % Inhibition [%]
1 | Cc1ccc(Nc2nc(N)c3ccccc3n2)cc1.Cl [TCMDC-123638] | 30.09
2 | COc1ccc(CCn2c(C3CCCCC3)nc3oc4ccccc4c(=O)c3c2=O)cc1 [TCMDC-125003] | 26.12
3 | CC(C)Cn1c(Sc2ccc(C#N)c([N+](=O)[O-])c2)nnc1-c1ccc(N(C)C)cc1 [TCMDC-135612] | 35.05
4 | Oc1ccc(CCNc2nc(NCCOc3cccc4ccccc34)nc(N3CCNCC3)n2)cc1 [TCMDC-134132] | -65.6
5 | CCC(O)(C#Cc1c(C)nc(N)nc1N)CC [TCMDC-137329] | 41.32
6 | NC(N)=NN=Cc1c[nH]c2ccc(-c3ccccc3)cc12 [TCMDC-138961] | -59.33
7 | Cc1ccc(O)cc1Nc1ccnc2cc(-c3csc(CNCCN4CCOCC4)n3)ccc12 [TCMDC-138457] | 16.99
8 | Cc1[nH]c(C)c(-c2ccc(OCc3ccc(OC(F)(F)F)cc3)nc2)c(=O)c1Br [TCMDC-135254] | 45.17
9 | O=C(/C=C/c1ccc(Cl)c(Cl)c1)NCCCCCN1CCCN(C(=O)Nc2ccc(Cl)c(Cl)c2)CC1 [TCMDC-135759] | -47.93
10 | NC(N)=NN=Cc1c2ccccc2c(Cl)c2cc(Cl)ccc12 [TCMDC-137903] | 96.19
11 | CC1CN(Cc2ccc(-c3ccc(-c4nc5ccc(F)cc5[nH]4)s3)cc2)CC(C)O1 (stereo not drawn) [TCMDC-133819] | 9.471
12 | O=c1cc(NCCCCNCc2cccc(Br)c2)[nH]c2ccccc12 [TCMDC-139312] | -82.6
13 | CS(=O)(=O)CCNCc1cccc(-c2cc3c(Nc4ccc(OCc5ccccc5)cc4)ncnc3cn2)c1 [TCMDC-138240] | 8.889
14 | c1ccc(CN2CCN(c3cc(-c4cncc(-c5ccccc5)c4)nc(-c4ccccc4)n3)CC2)cc1 [TCMDC-125589] | -13.47
15 | CCc1cc(Cc2cnc(N)nc2N)cc(CC)c1OC [TCMDC-137697] | -15.83
16 | COc1ccc(CC2(c3ccc(F)cc3)N=C(N)N(CCCc3ccccc3)C2=O)cc1 (stereo not drawn) [TCMDC-136462] | -20.11
17 | COCCN1CCC(NCC(C)(C)c2nc(-c3ccc(Cl)c(O)c3)c(-c3ccncc3)[nH]2)CC1 [TCMDC-140926] | -95.92
18 | CCCCOc1cc2c(cc1OCC)C(C=Cc1ccc(Cl)cc1Cl)=NCC2.Cl [TCMDC-137450] | 76.64
19 | COc1ccc(Nc2nccc(NCCNC(=O)Nc3cc(C)ccc3C)n2)cc1 [TCMDC-133644] | -56.14
20 | COc1ccc(OC)c(Cc2c(C)nc3nc(N)nc(N)c3c2C)c1 [TCMDC-137651] | -0.1524

Row | SMILES | % Inhibition [%]
21 | Cc1csc(-c2nc(NCc3cccnc3)ncc2-c2ccsc2)n1 [TCMDC-124841] | 9.704
22 | CCc1cc2c(Sc3nnc(N)s3)ncnc2s1 [TCMDC-123993] | 80.67
23 | Cc1cccc(CN2CCC(CNC(=O)c3cc4c(-c5ccccc5F)nn(C)c4s3)CC2)c1 [TCMDC-124566] | 59.21
24 | CC1(C(=O)Nc2ccc([N+](=O)[O-])cc2O)CC2c3ccccc3C1c1ccccc12 (stereo not drawn) [TCMDC-124076] | -1.633
25 | N#Cc1ccc(CN2CCC(Oc3ccc(NC(=O)c4cccs4)cc3Cl)CC2)cc1 [TCMDC-133955] | 10.06
26 | CC(C)NCc1ccc(-c2cccc(-c3nc4ccccc4[nH]3)c2)cc1 [TCMDC-132550] | -10.92
27 | Oc1ccc(CN2Cc3ccccc3OC3(CCN(Cc4c[nH]c5cnccc45)CC3)C2)cc1 [TCMDC-133377] | 0.4377
28 | CCOC(=O)c1cn(CC)c2cc(F)c(OC3CC4CCC3(C)C4(C)C)cc2c1=O (stereo not drawn) [TCMDC-124161] | -18.01
29 | CCN(CC)CCOc1ccc(Nc2ncc3cc(-c4c(Cl)cccc4Cl)c(=O)n(C)c3n2)cc1 [TCMDC-140940] | 0.9022
30 | COc1ccc(CNC2Cc3ccccc3C2)cc1-c1ccc(OC)c(S(=O)(=O)NCCN2CCCC2)c1 [TCMDC-132251] | 107.6
31 | Oc1ccc(Cl)c2c1C(c1ccccc1)=NCC2 [TCMDC-137522] | -9.659
32 | O=C(NCCCCN1CCC(c2cccc3ccccc23)CC1)c1ccc(-c2ccc(C(F)(F)F)cn2)cc1 [TCMDC-138570] | -25.01
33 | c1ccc(-c2nc(Nc3ccncc3)sc2-c2ccccc2)cc1 [TCMDC-139027] | -36.52
34 | Cc1cc(NC2CCN(CC3CCCCC3)C2)nc(Nc2ccc(Br)cc2)n1 (stereo not drawn) [TCMDC-137022] | 32.36
35 | CC(C)c1ccc(S(=O)(=O)N(c2ccc3c(c2)OCO3)C2CCN(Cc3ccccc3)C2)cc1 (stereo not drawn) [TCMDC-134099] | -69.31
36 | O=C(NCCCc1ccccc1)c1csc(C2CCCN(C(=O)c3ccc(O)c(-c4ccccc4)c3)C2)n1 (stereo not drawn) [TCMDC-140153] | -2.163
37 | Cc1nc(N)nc(N)c1CCCOc1ccccc1Br [TCMDC-138069] | -36.44
38 | CCN(CC)CCN(Cc1ccc(-c2ccc(C(F)(F)F)cc2)cc1)C(=O)Cn1c(CCc2cccc(F)c2F)cc(=O)c2c1CCCC2 [TCMDC-141327] | 62.98
39 | COc1ccc(Nc2ncc(Cl)c(Nc3cccnc3C(N)=O)n2)cc1N1CCN(C)CC1 [TCMDC-134163] | 97.54
